107 molecules from PubChem BioAssay AID1009 (NMMLSC, 2008) can be followed below.

Hit rate of the full screen: of about 190,000 compounds, about 200 (0.11%) were called active. Cut-off read from the data, not from the text of the source: active = inhibition above about 40%. The entries come from a sample that favours actives as a whole.

Sequence of Induced myeloid leukemia cell differentiation protein Mcl-1 (Homo sapiens) (Q07820 whole entry, looked up): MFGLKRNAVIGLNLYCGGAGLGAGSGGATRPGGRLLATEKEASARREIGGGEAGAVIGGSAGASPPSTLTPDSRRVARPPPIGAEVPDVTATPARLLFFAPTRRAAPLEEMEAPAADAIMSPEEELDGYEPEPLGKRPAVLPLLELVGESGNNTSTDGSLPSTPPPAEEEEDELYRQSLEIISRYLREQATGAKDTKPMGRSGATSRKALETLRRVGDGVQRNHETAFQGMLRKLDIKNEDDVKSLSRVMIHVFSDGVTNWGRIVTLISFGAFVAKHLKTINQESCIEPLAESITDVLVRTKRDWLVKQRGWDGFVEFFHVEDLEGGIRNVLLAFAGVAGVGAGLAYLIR

This experiment has as its target Induced myeloid leukemia cell differentiation protein Mcl-1 (Homo sapiens) (UniProt Q07820). The experiment in a line: inhibitors of Bim peptide binding to Mcl-1, primary screen, biochemical, bead-based flow cytometry, multiplex (AID 1009).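 Note: 0% = no compound tracer wells and 100% = peptide blocker.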 The settings on record: Bim peptide-Mcl-1 binding, at 10 µM, hits give high values.
`CCOC(=O)Cc1ncccc1C(=O)Nc1ccc(OC(F)(F)F)cc1`: the inhibition is -7% (inactive). Take `COCCn1c(=NC(=O)c2ccccc2[N+](=O)[O-])sc2cc(S(C)(=O)=O)ccc21`: the inhibition is -2% (inactive).

For `N#C/C(C(=S)Nc1ccccc1)=C1/NN=C(N2CCOCC2)N1c1ccccc1`, the inhibition was 0% (inactive). To `O=C(/C=C/c1ccc(Cl)cc1)N1CCN(c2ccccc2[N+](=O)[O-])CC1` belongs -1% (inactive); to `O=C(CCN1C(=O)c2ccccc2C1=O)C1=NN[C@@H]2C(=O)N(c3ccc(F)cc3)C(=O)[C@H]12`, -3% (inactive); to `O=C(Cn1c2[n+](c3ccc(C(F)(F)F)cc31)CCCCC2)Nc1c(F)cccc1F`, 2% (inactive). As for `C=CCC(CC=C)(C(N)=O)c1ccccc1`, the inhibition was 3% (inactive). As for `CC1(C)CC(=O)C(C2c3ccccc3S(=O)(=O)c3ccccc32)C(=O)C1`, the inhibition is -1% (inactive). Take `N#Cc1ccc(-c2nc3cc(C#N)c(C#N)cc3nc2-c2ccccc2)cc1C#N`: the inhibition is 1% (inactive). As for `O=C(NCCCN1CCOCC1)c1ccc(N2CCCC2)c([N+](=O)[O-])c1`, the inhibition was 0% (inactive). In the case of `CCOCC(=O)Nc1ncc(S(=O)(=O)c2ccc([N+](=O)[O-])cc2)s1`, the inhibition was 0% (inactive). For the molecule `CC1(C)CC(=O)C(CC(=O)N2CCC(Cc3ccccc3)CC2)C(=O)C1`, the inhibition was 1% (inactive).

As for `CCCn1c(C(O)c2ccc(OCC)cc2)nc2ccccc21` (configuration not stated), the inhibition is 0% (inactive). For the molecule `CCC(=O)NCc1cc(-c2nn(C)c(=O)c3ccccc23)ccc1OC`, the inhibition was -1% (inactive).

Take `Cc1ccc(OCC(=O)OC(C)CN(C)Cc2ccccc2)cc1` (configuration not stated): the inhibition was 0% (inactive).

For the molecule `CCCn1c(C(O)c2cc(OC)ccc2OC)nc2ccccc21` (configuration not stated), the inhibition was 80% (active). Take `O=[N+]([O-])c1ccc(F)cc1Oc1nc(-c2cccnc2)nc2ccccc12`: the inhibition is 4% (inactive).

For `O=C(NCc1ccc(F)cc1)C(c1ccccc1)N(C(=O)c1csnn1)C1CC1` (configuration not stated), the inhibition was -1% (inactive). For the molecule `CCOC(=O)c1sc(=NC(=O)/C=C/c2cccs2)n(C)c1C`, the inhibition is 3% (inactive). In the case of `COCCNC(=O)CCCn1c(=O)c2ccccc2n(Cc2cccc([N+](=O)[O-])c2)c1=O`, the inhibition was 0% (inactive). The same measure for `COc1cccc(NC(=O)CS(=O)(=O)c2cn(CC(=O)N3CCOCC3)c3ccccc23)c1`: 1% (inactive); for `CCc1[nH]nc(C(=O)N2CCCC(CNS(=O)(=O)c3cccs3)C2)c1C` (configuration not stated): 0% (inactive).

In the case of `Cc1ccc2[nH]cc(CCCN3C(=O)c4ccccc4C3=O)c2c1`, the inhibition was -3% (inactive).

Turning to `Cc1nc(N2CCC(C)CC2)c2c(C)c(C(=O)Nc3cc(F)ccc3C)sc2n1`, the inhibition is -1% (inactive). On to `CCN(CC)C(=O)C(=O)c1cn(CC(=O)NCc2ccc3c(c2)OCO3)c2ccccc12`, for which the inhibition was 0% (inactive). Take `Cc1ccc(S(=O)(=O)N(C)CC(=O)OCC(=O)N2CC(=O)Nc3ccccc32)cc1`: the inhibition was 1% (inactive). Turning to `Cc1ccc(S(=O)(=O)Cc2cc(-c3ccc(Cl)cc3)no2)cc1`, the inhibition was 0% (inactive). On to `CC(CO)NCC12CC3CC(CC(C3)C1)C2` (configuration not stated), for which the inhibition is 0% (inactive). As for `CCCN=C1NC(=O)C(CC(=O)NCCc2ccc(OC)c(OC)c2)S1` (configuration not stated), the inhibition is -11% (inactive). As to `COc1ccc(C(=O)C2CCCN(Cc3cccn3-c3ccccn3)C2)c(C)c1` (configuration not stated), the inhibition was 0% (inactive).

Turning to `O=S(=O)(c1ccc(F)cc1)N1CCN(C(=S)NCc2ccco2)CC1`, the inhibition is -6% (inactive). Regarding `CC(=O)Nc1ccc(-c2csc(NC=C3C(=O)OC(C)(C)OC3=O)n2)cc1`, the inhibition was -8% (inactive). `O=C(NC(=S)NC1CCSC1=O)c1ccccc1F` (configuration not stated): the inhibition is 0% (inactive). With `CCC1(CC)NC(=O)N(Cc2nc3ccccc3s2)C1=O`, the inhibition is -2% (inactive).

Turning to `O=C(N/N=C/c1cc([N+](=O)[O-])ccc1O)/C(=C\c1cccs1)NC(=O)c1ccccc1`, the inhibition is 0% (inactive). On to `CSc1ccc(CN2C(=O)NC3(CCCCCC3)C2=O)cc1`, for which the inhibition was 3% (inactive). For the molecule `Cc1[nH]c2ccccc2c1/C=C(/C#N)C(=O)NC(C)C`, the inhibition is 0% (inactive). Turning to `CCOC(=O)c1c(-c2cccc(N)c2)cn2ccccc12`, the inhibition is 0% (inactive). In the case of `Cc1nc2ccccc2c(C)c1C(=O)c1ccc(F)cc1`, the inhibition is 0% (inactive). Consider `CCOc1cccc(/C=C/c2ccc3ccccc3n2)c1OC(C)=O`, for which the inhibition was 0% (inactive). Consider `O=C(Nc1nnc(-c2ccco2)o1)c1ccc(S(=O)(=O)N2CCOCC2)cc1`, for which the inhibition is 0% (inactive).

`COC(=O)c1ccc(NC(=O)CSc2nncc3ccc(OC)c(OC)c23)cc1`: the inhibition was 1% (inactive).

`CCOC(=O)c1ccc(NNC(C)=O)c([N+](=O)[O-])c1`: the inhibition was -1% (inactive). Regarding `Cc1ccc(S(=O)(=O)N(C)CC(=O)N2CCc3ccccc32)cc1`, the inhibition is 41% (active). As to `Cc1cc(=O)oc2c1c(C)nn2-c1ccc(Cl)cc1`, the inhibition is 2% (inactive). The same measure for `O=c1cc(CO)oc(C(Nc2cccc([N+](=O)[O-])c2)c2ccccn2)c1O` (configuration not stated): -4% (inactive); for `CCO[C@H]1OC(C(=O)N2CCCCCCC2)=C[C@@H](c2ccc(C(F)(F)F)cc2)[C@@H]1CCCO`: -4% (inactive); for `Cc1ccc(C(=O)O)cc1N1C(=O)CCCC1=O`: 0% (inactive). For the molecule `CSc1nc2nc(-c3cccc(C(F)(F)F)c3)ccn2n1`, the inhibition was 5% (inactive). As for `O=C(COC(=O)CCCSc1nc2ccccc2[nH]1)Nc1ccc(Oc2ccccc2)cc1`, the inhibition was 2% (inactive).

Regarding `Cc1ccc(S(=O)(=O)NCCC(c2ccccc2)c2ccccc2)cc1C(=O)O`, the inhibition was 1% (inactive).

On to `NS(=O)(=O)c1ccc(NC(=O)COC(=O)c2ccco2)cc1`, for which the inhibition was 1% (inactive).

On to `COc1ccc(-n2c(C)cc(C(=O)COC(=O)c3cc(OC)c(OC)cc3NC(=O)c3cccs3)c2C)cc1`, for which the inhibition was -5% (inactive). On to `O=C(c1ccc(OC2CCN(Cc3ccccn3)CC2)cc1)N1CCCCCC1`, for which the inhibition was -4% (inactive). In the case of `CCN(CC)S(=O)(=O)c1ccc(N2CCOCC2)c(NC(=O)C2COc3ccccc3O2)c1` (configuration not stated), the inhibition was 2% (inactive).

Regarding `Cc1cc(C)n2nc(SCC(=O)NC(=O)NCc3ccco3)nc2n1`, the inhibition is 0% (inactive). For the molecule `COc1ccnc(Oc2ccccc2)c1-c1ncn[nH]1`, the inhibition is -2% (inactive).

As for `COc1cccc(NC(=O)COC(=O)CCOc2ccccc2OC)c1`, the inhibition is 0% (inactive). The same measure for `COc1ccc(NC(=S)Nc2ccc(S(N)(=O)=O)cc2)c(C)c1`: -2% (inactive). Regarding `CC1CCC(C(C)C)C(=O)/C1=C\c1ccc(NC(=O)CCC(=O)O)cc1` (configuration not stated), the inhibition was 0% (inactive). `CC(=O)N1CCN(S(=O)(=O)c2ccc(C)c([N+](=O)[O-])c2)C1C(C)C` (configuration not stated): the inhibition was 0% (inactive).

Turning to `O=C(CCN1C(=O)/C(=C/c2cccs2)SC1=S)NNC(=O)c1cccc(O)c1`, the inhibition was 0% (inactive). `Cc1ccc(CN2CCN(Cc3ccccc3-c3ccco3)CC2CCO)o1` (configuration not stated): the inhibition was -1% (inactive). As to `CC(=O)c1ccccc1NC(=O)CC1(CC(=O)O)CCCCC1`, the inhibition was 0% (inactive). To `Cc1nn(CC(=O)NCc2ccccn2)c(C)c1[N+](=O)[O-]` belongs 0% (inactive); to `O=C(/C=C/c1cnc2ccccc2n1)NC1CCCCCC1`, -22% (inactive); to `CC1CCCC(NC(=O)c2cccc(N3CCCC3=O)c2)C1C` (configuration not stated), 1% (inactive). As to `Cn1c(CCC(=O)OCC(=O)NCc2ccccc2Cl)nc(=O)c2ccccc21`, the inhibition was -2% (inactive).

`Fc1ccccc1CNC(=S)Nc1ccc(Cl)cc1`: the inhibition is -14% (inactive).

As to `Cc1ccc(C(=O)COC(=O)c2cccc(N3C(=O)c4c(C)nc5ccccc5c4C3=O)c2)cc1C`, the inhibition was -5% (inactive).

In the case of `Cc1ccc(Cl)c(NC(=O)CN2CCN(C=O)CC2)c1`, the inhibition was 0% (inactive). For `CC1(C)CN(c2ccc(-c3ccnc4ncnn34)cc2)C1=O`, the inhibition is -1% (inactive).

On to `COc1ccc(/C=N/OCC(=O)N(Cc2ccccc2)c2ccccc2C(=O)O)cc1`, for which the inhibition is -1% (inactive). Take `Cc1ccc(OCC(=O)NNC(=S)NCc2ccccc2)cc1`: the inhibition was 0% (inactive). As to `COc1ccc(C(=O)N2CCC(C(=O)Nc3ccc(C)cc3)CC2)cc1`, the inhibition is -3% (inactive). As for `O=C1CS(=O)CN1c1ccc(Oc2ccccc2)cc1` (configuration not stated), the inhibition was 0% (inactive). With `COCC1CCCN(Cc2cn[nH]c2-c2cc3ccccc3o2)C1` (configuration not stated), the inhibition was -3% (inactive). For `Cc1c(Cc2ccccc2)c(=O)oc2cc(OCC(N)=O)ccc12`, the inhibition was 0% (inactive). For `CC(=O)NC(NC(=S)Nc1c(C)n(C)n(-c2ccccc2)c1=O)C(Cl)(Cl)Cl` (configuration not stated), the inhibition was 0% (inactive).

Turning to `CN1CCN(CC#CCC2(O)c3ccccc3-c3ccccc32)CC1`, the inhibition is -1% (inactive).

For `O=C(NCCCN1CCOCC1)c1ccccc1NS(=O)(=O)c1ccc(F)cc1`, the inhibition was 3% (inactive).

In the case of `CCOC(=O)/C(C#N)=C/c1ccc(N2CCCCC2)cc1`, the inhibition is 0% (inactive). For `CCN(CC)c1ccc(C(=O)N/N=C(\C)c2cccc(OC)c2)cc1`, the inhibition is 1% (inactive). As to `Cc1ccc(S(=O)(=O)N(C)C)cc1NC(=O)COC(=O)C1COc2ccccc2O1` (configuration not stated), the inhibition is 3% (inactive). To `COc1cc(C2OC(c3cc(OC)c(OC)c(OC)c3)C(C)C2C)cc(OC)c1OC` (configuration not stated) belongs 0% (inactive); to `COC(=O)C1=C(C)N(C(C)c2ccccc2)C(=O)/C1=C\c1ccco1` (configuration not stated), -2% (inactive). To `Cc1ccc2c(CC(=O)NCc3cccs3)coc2c1` belongs -3% (inactive); to `CCCOc1ccc(Cn2ccnc2)cc1[N+](=O)[O-]`, -1% (inactive). As to `Cc1ccc(S(=O)(=O)/N=C(\N)c2ccc(F)cc2)cc1`, the inhibition was 0% (inactive). In the case of `CC(=O)N1CCN(S(=O)(=O)c2c(F)cc(F)c(Cl)c2F)CC1`, the inhibition is -1% (inactive). With `C#CCOCCOCCOCCNc1nc(N2CCN(C(=O)[C@H](CCC(=O)O)n3cc(C(N)CO)nn3)CC2)nc(N2CCN(C(=O)[C@H](Cc3ccc(O)cc3)n3cc(C(N)[C@H](C)CC)nn3)CC2)n1` (some centres not stated), the inhibition is 0% (inactive). As to `Cc1cc(C)c(C(N)=O)c(Cl)n1`, the inhibition was 0% (inactive).

With `C=C(C)C1CC=C(C)/C(=N\NC(=O)CNc2ccccc2OC)C1` (configuration not stated), the inhibition was 0% (inactive).

As to `Cc1ccc2nc(C)cc(N/N=C/c3ccc(F)cc3)c2c1`, the inhibition was 0% (inactive). For `CCOC(=O)N1CCC(NC(=O)COc2cc(=O)n(C)c3ccccc23)CC1`, the inhibition was -1% (inactive).

On to `CC(=O)N/N=C/c1cc2c(cc1[N+](=O)[O-])OCO2`, for which the inhibition was -2% (inactive). As to `O=C(/C=C/c1ccc([N+](=O)[O-])cc1)NCCSCc1ccco1`, the inhibition was -5% (inactive). The same measure for `O=C(CCSc1ccccc1)N1CCN(c2ccccc2F)CC1`: -2% (inactive); for `O=C(O)c1cccc(NC(=S)N/N=C/c2c[nH]c3ccccc23)c1`: -3% (inactive). On to `CCCCC1S/C(=N/N=C/c2cccs2)NC1=O` (configuration not stated), for which the inhibition is -1% (inactive). `O=C(Nc1ccc2oc(-c3ccccc3F)nc2c1)c1ccco1`: the inhibition was -3% (inactive). For the molecule `Cc1ccc(-c2ccc(/C=C(\C#N)C(N)=S)o2)c([N+](=O)[O-])c1`, the inhibition is 0% (inactive). To `Cc1ccc(C)c(Cn2cnc3c(oc4ccccc43)c2=O)c1` belongs -1% (inactive); to `CCc1nn(CCCN2CCN(c3cccc(Cl)c3)CC2)c(=O)n1CCOc1ccccc1`, 0% (inactive). To `Cc1ccc(Cl)cc1NC(=O)c1ccccn1` belongs -2% (inactive). Turning to `COc1cccc(NC(=O)C(Sc2nc3ccccc3c(=O)n2CC(C)C)c2ccccc2)c1` (configuration not stated), the inhibition was -1% (inactive). To `COc1ccccc1CNS(=O)(=O)c1ccc(C)cc1` belongs -2% (inactive).
